For 35 compounds, z-score results are on record in PubChem BioAssay.

This experiment is described as follows: mitochondrial membrane potential change in A549 cells, profiling panel, cell-based, JC-1 fluorescence, basal, 24 h, 100 nL (AID 1138).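 Also: A549 lung adenocarcinoma cells under basal conditions with no added stimulus; test concentration not given here.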 To be noted: higher = more signal.
In turn, `C=CCOC(=O)[C@H]1[C@@H]2C(=O)O[C@@H](c3ccccc3)[C@@H](c3ccccc3)N2[C@@H](c2ccc(OCCOC(=O)[C@H]3C[C@H]4C(=O)N[C@@H](CC(C)C)C(=O)N4[C@H]3c3ccc(O)cc3)cc2)[C@]12C(=O)Nc1ccccc12` returned a z-score of -1.48.
As for `CCOC(=O)C1=C[C@@H](C(C)(C)C)N(S(=O)(=O)c2ccc(C)cc2)[C@H]1c1ccc(C#N)cc1`, the figure is 1.53.
As to `C=CCOC(=O)[C@@H]1[C@H]2C(=O)O[C@H](c3ccccc3)[C@H](c3ccccc3)N2[C@H](c2ccc(OCCOC(=O)[C@H]3C[C@H]4C(=O)N[C@@H](CCCCN(C)C)C(=O)N4[C@H]3c3ccc(O)cc3)cc2)[C@@]12C(=O)Nc1ccc(I)cc12`, the z-score is -0.641.
As for `COC(=O)[C@H](Cc1ccc(O)cc1)N[C@@H](/C=C/C1CC1)[C@H](O)Cc1ccccc1`, the figure is 0.091; as for `O=C(NCC(O)CO)C1N=C(c2ccc(OCCCO)cc2)N(c2ccccc2)O1` (stereo not given), 0.42; as for `CCCc1cc2c(n1CCc1ccc(Cl)cc1)C(C)C1CN(C(=O)c3ccccc3)C(C)(C(=O)OC)C21` (stereo not given), 1.25.
Then `CC(C)(C)OC(=O)CC[C@]1(C(=O)NCC(O)CO)N=C(c2ccc(OCCCO)cc2)O[C@H]1c1ccccc1N=[N+]=[N-]` (stereo not given in full), with 0.739; and `COc1ccc([Si](C)(C)[C@H]2[C@H](CC(=O)N3CCC[C@H]3CO)O[C@@]3(C(=O)N(Cc4ccc(N5CCCCC5=O)cc4)c4ccccc43)[C@@H]2C)cc1`, with 1.39; and `CN1C(=O)[C@@H]2[C@@H](CC(COc3ccccc3)=C3[C@@H](CCc4ccccc4)OB(O)C[C@@H]32)C1=O`, with 0.208.
As for `CC(C)(C)N1CC=CC23O[C@@H]4C=CCCOC(=O)C4[C@H]2C(=O)N(CCCCCCO)[C@@H]3C1=O` (stereo not given in full), the figure is 0.223; as for `O=C1C=C(c2ccccc2)C(=O)C2=C1CC([C@H]1Oc3ccccc3S(=O)(=O)N3CCC[C@@H]13)=CC2`, -1.32.
Consider `O=C(NCc1ccc(F)cc1)[C@H]1C[C@H]2C(=O)N3CCC[C@H]3C(=O)N2[C@H]1c1ccc(O)cc1`, for which the z-score was -0.0591.
`CC(=O)c1ccc(C(O)C2C=CC3C(=O)N(c4ccccc4)C(=O)C3N2Nc2ccc(C(C)C)cc2)cc1` (stereo not given) registered a z-score of 0.678.
As for `CCCCC(O)C1C=CC2C(=O)N(c3ccccc3)C(=O)C2N1Nc1ccc([N+](=O)[O-])cc1` (stereo not given), the figure is -0.52.
`O=C1[C@@H]2[C@@H](CC(COc3ccccc3)=C([C@H](O)CCc3ccccc3)[C@@H]2CO)C(=O)N1Cc1ccccc1` gave a z-score of 2.07.
`COC(=O)[C@@]1(Cc2ccc(F)cc2)[C@H]2c3cc(C(=O)N(C)C)n(C)c3C[C@H]2CN1C(=O)c1ccccc1` registered a z-score of 0.239.
As to `C[N+](C)(C)CCCC[C@@H]1NC(=O)[C@H]2C[C@@H](C(=O)NCCCCCNC(=O)CS)[C@@H](c3cccc(OCCO)c3)N2C1=O`, the z-score was 0.299.
Turning to `COC(=O)C[C@H]1O[C@@]2(C[C@@H]1[Si](C)(C)C)C(=O)N(C)c1ccccc12`, the z-score was found to be 1.63.
Then `C=CCOC(=O)[C@H]1[C@@H]2C(=O)O[C@@H](c3ccccc3)[C@@H](c3ccccc3)N2[C@@H](c2ccc(OCCOC(=O)[C@@H]3C[C@@H]4C(=O)N[C@@H](CCCC[N+](C)(C)C)C(=O)N4[C@@H]3c3ccc(O)cc3)cc2)[C@]12C(=O)Nc1ccc(I)cc12`, with -1.77; and `C=CC[C@@]1(C(=O)OC)N=C(c2ccc(OCCCO)cc2)O[C@@H]1c1ccccc1N=[N+]=[N-]`, with 0.311.
As for `C=CC[C@@]1(C(=O)N(C)C)N=C(c2ccc(OCCCO)cc2)O[C@@H]1c1ccccc1CN=[N+]=[N-]`, the figure is 3.32.
For the compound `CCCCCC1=C2CNC(CC(C)C)(C(=O)OC)C=C2C(C)C1=O` (stereo not given), the z-score was determined as 0.326.
As for `COc1ccc(C(O)C2C=CC3C(=O)NC(=O)C3N2Nc2ccc(Cl)cc2Cl)c2ccccc12` (stereo not given), the figure is -0.209; as for `CCOC(=O)C[C@H]1[C@H](OC(=O)Cc2ccc3c(c2)OCO3)[C@@H](NC(=O)c2ccc3ccccc3n2)c2cc(OCCCO)ccc2N1C(=O)Cc1ccc(OC)cc1`, 1.26; as for `CCCCC(O)C1C=CC2C(=O)N(c3ccccc3)C(=O)C2N1Nc1ccccc1` (stereo not given), 0.656.
Then `COc1ccc([Si](C)(C)[C@@H]2[C@@H](CC(=O)N3CCC[C@H]3CO)O[C@]3(C(=O)N(Cc4ccc(N5CCOC5=O)cc4)c4ccccc43)[C@H]2C)cc1`, with 0.735.
As for `CC(C)NC(=O)[C@@]1(c2ccc([N+](=O)[O-])cc2)CC(=O)N(CC23CC4CC(CC(C4)C2)C3)[C@@H]1c1ccc(CO)cc1`, the figure is -0.237; as for `C=C(CCCC)/C(=C/C[C@H](OC(C)=O)c1cccc(OCCO)c1)c1cnc2ccccc2c1`, 2.35; as for `COCCOC(=O)N1C(=O)[C@@]2(c3cc(C#CCCO)ccc31)[C@H](c1ccc(OCCO)cc1)N1[C@H](c3ccccc3)[C@H](c3ccccc3)OC(=O)[C@H]1[C@@H]2C(=O)N1CCCCCCC1`, -0.901.
For the compound `COc1ccc([Si](C)(C)[C@@H]2[C@@H](CC(=O)N(CCO)Cc3ccccc3)O[C@]3(C(=O)N(Cc4ccc(N5C(=O)c6cccc7cccc5c67)cc4)c4ccccc43)[C@H]2C)cc1`, the z-score was -0.216.
Compound `CCOC(=O)C1=CC[C@@H](c2ccc(OC)cc2)N(S(=O)(=O)c2ccc(C)cc2)[C@H]1CC` came in with a z-score of 2.69.
Then `CN1C(=O)C2C(C1=O)C1C=C(c3ccc(CO)cc3)C2C(C2CC2)N1C` (stereo not given), with -0.808; and `C=C(CCCC)C(=O)CC[C@@H](OC(=O)c1ccccc1-c1ccccc1C(=O)O)c1ccccc1OCCO`, with 0.916.
Then `C=C1C(=O)C=C2CN(C(=O)c3ccccc3)[C@@](Cc3ccc(OC)cc3)(C(=O)OC)[C@@H]12`, with -0.322.
Then `COC(=O)[C@@]1(Cc2ccc(F)cc2)[C@H]2c3cc(C(=O)N4CCCC4)n(CCc4ccccn4)c3C[C@H]2CN1C(=O)c1ccccc1`, with 0.622.
